Test systems include RPMI-8226 leukemia; OVCAR-8 ovarian; OVCAR-5 ovarian; OVCAR-4 ovarian; SK-OV-3 ovarian; OVCAR-3 ovarian; HS 578T breast; NCI/ADR-RES ovarian; T-47D breast; BT-549 breast; MDA-MB-435 melanoma; SW-620 colon; MCF7 breast; HCT-116 colon; HCC-2998 colon; KM12 colon; IGROV1 ovarian.
What all share (assay): NCI-60 one-dose screen, 48 h (100 = growth as untreated, 0 = no growth, -100 = all killed)
Conditions in all cases: 10 µM unless noted

This is part of a sample that, as a whole, favours compounds with a hit. Of some 83,000 tested, about 20% had one in any assay.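 Percent growth is the endpoint: 0 to 100 indicates growth inhibition (40 means 60% inhibition), 0 means no net growth, and negative values indicate cell death.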 Unmarked numbers belong to inactive results. Active and inactive are the calls of the source. The calls were made as follows: active = growth percent below 10; inactive = the rest.

Turning to `O=C1OCC/C1=C\OCCCO/C=C1\CCOC1=O`, the growth with RPMI-8226 leukemia was 105%; with OVCAR-8 ovarian it was 106%; with OVCAR-5 ovarian, 107%; with OVCAR-4 ovarian, 99.5%; in the assay with SK-OV-3 ovarian it was 114%; in the assay on OVCAR-3 ovarian, 110%. Besides, the growth in the assay on HS 578T breast is 112%; in the assay with NCI/ADR-RES ovarian it was 104%; in the assay on T-47D breast, 103%; with BT-549 breast, 96.9%; in the assay with MDA-MB-435 melanoma, 104%; in the assay with SW-620 colon it was 109%. Further, the growth in the assay on MCF7 breast was 104%; in the assay on HCT-116 colon, 109%; with HCC-2998 colon it was 114%; with KM12 colon, 114%.
For `COc1ccc2nccc(/C=C/c3ccnc4ccc(OC)cc34)c2c1`, the growth in the assay on RPMI-8226 leukemia was -5.34% (active); with OVCAR-8 ovarian, 68.9%; in the assay with OVCAR-5 ovarian it was 117%; in the assay with OVCAR-4 ovarian, 104%; with SK-OV-3 ovarian, 115%; with IGROV1 ovarian, 102%. The growth was 101% in the assay with NCI/ADR-RES ovarian; 98.4% in the assay on T-47D breast; 189% with BT-549 breast; 111% in the assay on MDA-MB-435 melanoma; 104% in the assay on SW-620 colon; 88.1% in the assay with MCF7 breast. In addition, the growth in the assay with HCC-2998 colon was 96.5%; with KM12 colon, 99.5%.
Consider `Cc1cc(NC(=O)Nc2cccc3ccccc23)no1`, for which the growth with RPMI-8226 leukemia was 102%; with OVCAR-8 ovarian, 105%; in the assay on OVCAR-5 ovarian, 98.9%; in the assay on OVCAR-4 ovarian, 103%; in the assay on SK-OV-3 ovarian, 103%; with OVCAR-3 ovarian, 113%. Further, the growth in the assay with HS 578T breast is 107%; in the assay with NCI/ADR-RES ovarian, 103%; with T-47D breast, 87.6%; in the assay on BT-549 breast, 79.9%; with MDA-MB-435 melanoma, 101%; in the assay on SW-620 colon, 109%. The growth in the assay with MCF7 breast is 84%; in the assay on HCT-116 colon it was 95%; with HCC-2998 colon it was 104%; in the assay with KM12 colon, 112%.
For `CC(=O)Oc1c(C)c(OC(C)=O)c2c(c1C(C)=O)OC1CC(=O)C(C(C)=O)=C(O)C21C` (stereo not given), the growth in the assay with RPMI-8226 leukemia was 78.3%; in the assay on OVCAR-8 ovarian, 105%; in the assay with OVCAR-5 ovarian, 102%; with OVCAR-4 ovarian, 99%; in the assay on SK-OV-3 ovarian it was 98.2%; with OVCAR-3 ovarian it was 118%. The growth is 109% in the assay on HS 578T breast; 80.7% with NCI/ADR-RES ovarian; 103% in the assay with T-47D breast; 90.4% with BT-549 breast; 105% in the assay with MDA-MB-435 melanoma; 105% in the assay with SW-620 colon. Further, the growth was 97% in the assay on MCF7 breast, 100% in the assay on HCT-116 colon, 102% with HCC-2998 colon and 105% with KM12 colon.
For `O=C(Nc1ccc(Nc2ccncc2)cc1)c1ccc(Nc2ccnc3ccc([N+](=O)[O-])cc23)cc1[N+](=O)[O-]`, the growth was 77.8% with RPMI-8226 leukemia; 44.4% in the assay with OVCAR-8 ovarian; 97.4% in the assay on OVCAR-5 ovarian; 91.1% in the assay on OVCAR-4 ovarian; 82.8% in the assay with SK-OV-3 ovarian; 98.1% in the assay with OVCAR-3 ovarian. Moreover, the growth was -5.48% (active) in the assay on HS 578T breast; 52% in the assay on NCI/ADR-RES ovarian; 62.2% with T-47D breast; 38.8% in the assay on BT-549 breast; 63.1% in the assay on MDA-MB-435 melanoma; 96.8% in the assay on SW-620 colon. Also, the growth was 50.8% with MCF7 breast, 54.4% in the assay on HCT-116 colon, 104% in the assay with HCC-2998 colon and 2.06% (active) in the assay with KM12 colon.
`O=C(Nc1ncc([N+](=O)[O-])s1)c1cccc([N+](=O)[O-])c1`: the growth in the assay on RPMI-8226 leukemia was -6.2% (active); with OVCAR-8 ovarian, 43.1%; in the assay with OVCAR-5 ovarian, 87.6%; in the assay with OVCAR-4 ovarian it was 40.5%; in the assay with SK-OV-3 ovarian, 64.1%; with OVCAR-3 ovarian, 21.3%. Further, the growth in the assay with HS 578T breast was 49.2%; in the assay on NCI/ADR-RES ovarian it was 39.9%; in the assay with T-47D breast, 24.7%; in the assay with BT-549 breast, 35.8%; in the assay with MDA-MB-435 melanoma, 31.4%; in the assay with SW-620 colon it was 73.4%. In addition, the growth in the assay on MCF7 breast is 50.7%; with HCT-116 colon it was 34.1%; in the assay with HCC-2998 colon, 28.7%; in the assay with KM12 colon it was 62.9%.
Take `COc1cccc2c1C(=O)c1c(O)c3c(c(O)c1C2=O)C[C@@](O)(/C(C)=N/NC(=O)c1cccc([N+](=O)[O-])c1)C[C@@H]3OC1CC(N)C(O)C(C)O1` (stereo not given in full): the growth in the assay on RPMI-8226 leukemia is -55.6% (active); in the assay with OVCAR-8 ovarian, -6.79% (active); in the assay on OVCAR-5 ovarian it was -9.12% (active); in the assay with OVCAR-4 ovarian it was -17.3% (active); in the assay with SK-OV-3 ovarian, -29.7% (active); in the assay with OVCAR-3 ovarian, -40.7% (active). The growth in the assay on HS 578T breast is -12.3% (active); with NCI/ADR-RES ovarian, 58.3%; in the assay on T-47D breast, -28.9% (active); in the assay on BT-549 breast it was -14.9% (active); in the assay with MDA-MB-435 melanoma, -34.3% (active); with SW-620 colon it was -43.5% (active). Moreover, the growth in the assay on MCF7 breast is -8.97% (active); in the assay with HCT-116 colon it was -53.8% (active); in the assay on HCC-2998 colon it was -58.2% (active); in the assay with KM12 colon, -39.2% (active).
In the case of `CN1CCCC1c1cccnc1` (stereo not given), the growth in the assay on RPMI-8226 leukemia is 70.7%; in the assay with OVCAR-8 ovarian, 111%; in the assay with OVCAR-5 ovarian, -6.38% (active); in the assay on OVCAR-4 ovarian, 104%; with SK-OV-3 ovarian it was 116%; in the assay on OVCAR-3 ovarian it was 117%. The growth in the assay on HS 578T breast was 112%; in the assay on NCI/ADR-RES ovarian it was -37% (active); in the assay with T-47D breast it was 110%; in the assay with MDA-MB-435 melanoma, 119%; in the assay with SW-620 colon it was 108%; in the assay on MCF7 breast, 97.1%. The growth in the assay with HCT-116 colon and in the assay on KM12 colon was 104% each time.
`O=C(Nc1cccc([N+](=O)[O-])c1)c1cccc(C(=O)Nc2cccc([N+](=O)[O-])c2)c1`: the growth in the assay on RPMI-8226 leukemia was 65.9%; in the assay on OVCAR-8 ovarian it was 28.6%; in the assay with OVCAR-5 ovarian, 95.6%; in the assay with OVCAR-4 ovarian it was 56.9%; in the assay on SK-OV-3 ovarian, 68.6%; with OVCAR-3 ovarian, 71.1%. The growth in the assay with HS 578T breast is 9.17% (active); with NCI/ADR-RES ovarian, 62.2%; with T-47D breast it was 68.4%; in the assay on BT-549 breast, -4.34% (active); with MDA-MB-435 melanoma it was 83.1%; in the assay with SW-620 colon, 92.8%. The growth is 68.3% with MCF7 breast, 78.4% with HCT-116 colon, 88.2% with HCC-2998 colon and 87.6% in the assay with KM12 colon.

For the origin of these results see PubChem BioAssay (NCI).
